# MCF10A rereplic: A quantitative high throughput screen for small molecules that induce DNA re-replication in MCF 10a normal breast cells. MCF 10A DNA re-replication, Hoechst nuclear intensity, 48 h. Potency, µM (doses to about 46.1 µM), for the others: at the highest dose activity, positive = re-replication, hits mostly activators. hit rate 2.9% among 350,000. AID 624296, 2012; further: % of control where 0% means no effect; nearly all actives have a fitted effect of over 50% in size
# SW480 rereplic: A quantitative high throughput screen for small molecules that induce DNA re-replication in SW480 colon adenocarcinoma cells. AID 624297, 2012. SW480 DNA re-replication, Hoechst DNA content imaging, 48 h. hit rate 1.8% among 340,000. Potency, µM (doses to about 46.1 µM), inactives show at the highest dose re-replication activation, actives largely listed as activators; further: % of control where 0% means no effect; nearly all actives have a fitted effect of over 55% in size
#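 Hoechst fluorescence of nuclei (405 nm excitation, 500-530 nm emission) measured by plate-scanning imager after 48 hr compound exposure at 37 C; re-replication scored as increased number of nuclei with elevated intensity.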
# KB-V1 MDR tox: qHTS assay for MDR1-selective chemotherapeutics: Primary screen using the drug-selected MDR subline cells KB-V1; KB-V1 MDR cells viability, CellTiter-Glo, 72 h; Potency, µM (top dose mostly 46.1 µM), most hits filed as cytotoxic; hit rate 3.4% among 400,000; further: on the % scale 0 is the no-effect control and ±100 the full control effect; nearly all actives have a fitted effect of over 60% in size
#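 Readout: CellTiter-Glo luminescence, 10 min after addition. Cells: KB-V1 MDR subline, 72 h at 37 degrees C with compound. Analysis: corrected, normalized data fitted to concentration-effect curves.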
# KB-3-1 tox: qHTS assay for MDR1-selective chemotherapeutics: Primary screen using the parental adenocarcinoma cell KB-3-1; KB-3-1 viability, CellTiter-Glo ATP luminescence, 72 h; hit rate 1.4% among 400,000; Potency, µM (top dose mostly 46.1 µM), hits mostly cytotoxic; further: on the % scale 0 is the no-effect control and ±100 the full control effect; nearly all actives have a fitted effect of over 60% in size
#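 KB-3-1 cells, DMEM (no phenol red) + 10% FBS; compound by pin transfer, 72 h, 37 °C. Readout: CellTiter-Glo luminescence after 10 min. Data normalized, curve-fitted.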
# ELG1 repair inh: qHTS screen for small molecules that inhibit ELG1-dependent DNA repair in human embryonic kidney (HEK293T) cells expressing luciferase-tagged ELG1; HEK293T ELG1-luciferase reporter, luminescence, 16 h; DNA damage induced by 5-fluorouridine; Potency, µM (highest dose often 46.1 µM), for the others: top-dose activity change, negative = inhibition, most hits filed as inhibitors; hit rate 2.3% among 330,000; AID 504467, 2011; further: on the % scale 0 is the no-effect control and ±100 the full control effect; nearly all actives have a fitted effect of over 55% in size
#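 HEK293T cells expressing luciferase-tagged ELG1 (2,000/well) received 5-Fluorouridine plus compound or DMSO for 16 hr at 37 °C. Luciferase was read by ONE-Glo luminescence after 30 min at room temperature.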
# Numbers without * were called inactive; i = inactive; ? = inconclusive; nt = not tested or not shown. Most compounds without a hit are left out; they make up all but 8.1% or so of the library. The call rests on the fitted dose curve; in most records, active means well fitted curve in the direction sought with a large enough effect; inconclusive means small, poorly fitted or top-dose-only effect, or another doubt; inactive means no such curve, though single readings can be large; an effect the other way counts as inactive or inconclusive. Potency means the concentration at half of the fitted maximal effect.
SMILES,MCF10A rereplic,SW480 rereplic,KB-V1 MDR tox,KB-3-1 tox,ELG1 repair inh
Cn1c(=O)c2c(SCC(=O)N3CCc4ccccc43)nc(-c3ccccc3Cl)nc2n(C)c1=O,nt,nt,?,i,nt
O=C(Nc1ccon1)c1ccc2c(c1)OCO2,16%,-9%,i,i,?
O=C1C(=O)N(C2CCNCC2)CCN1Cc1ccccc1,nt,nt,i,i,nt
O=C(NC(=S)NC1CCCC1)c1ccccc1Br,2%,-696%,i,i,17%
COc1ccc(C(=O)/C=C2\Sc3ccccc3N2C)cc1,?,?,?,i,?
Cc1cc(C)n(CCc2nc3c4ccccc4nc(N4CCN(c5ccccc5)CC4)n3n2)n1,nt,nt,i,i,nt
Cc1ccc(NS(=O)(=O)c2ccc3c(c2)CCC(=O)N3)cc1F,nt,nt,?,i,nt
CCOc1ccc(OCC)c(NC(=O)c2cnc3c(-c4ccccc4)c(C)nn3c2C)c1,nt,nt,i,i,nt
COc1ccc(/C=N/OCC(=O)NC(c2ccccc2)c2ccccc2)cc1OC,21%,0%,2.3µM*,?,-4%
Cc1ccccc1C(=O)N/N=C/c1cccc2ccccc12,1%,-10%,i,i,?
CN(C)CCCN(C(=O)/C=C/c1cccs1)c1nc2c(F)cccc2s1,26µM*,?,?,?,1%
CCOC(=O)c1c(NC(=O)C2=C(C)NC(=S)NC2c2ccc(F)cc2)sc(C)c1C (stereo not given),18µM*,?,?,i,7.3µM*
Cc1oc(-c2cccc(Cl)c2)nc1CN1CCCC(C(=O)NCc2ccc(F)cc2)C1 (stereo not given),nt,nt,i,i,nt
CCOC(=O)c1c(-c2ccccc2Cl)csc1NC(=O)c1cc(S(=O)(=O)N2CCOCC2)ccc1C,?,16%,10µM*,i,?
COc1cc(CNn2nnnc2N)cc(Br)c1OCc1c(Cl)cccc1Cl,5%,2%,21µM*,?,?
CC1Cc2ccccc2N1C(=O)CSc1nc2c(c(=O)n(C)c(=O)n2C)n1Cc1ccc(F)cc1 (stereo not given),0%,-4%,1.8µM*,i,nt
CCC(C)Cn1c(COc2ccc(OC)cc2)nc2ccccc21 (stereo not given),nt,nt,i,i,nt
CN(C)S(=O)(=O)Oc1ccsc1C(=O)Nc1ccccc1Cl,?,1%,i,i,-8%
CCCCS(=O)(=O)/C=C\C=C/S(=O)(=O)CCCC,?,?,i,7.3µM*,8.2µM*
COC(=O)c1c(Oc2ccc(OC)cc2)nnc(-c2ccccc2)c1-c1ccccc1,nt,nt,i,i,nt
COC(=O)c1cc(NC(=O)c2c(Cl)cnn2C)cc(C(=O)OC)c1,10%,-3%,15µM*,i,?
CC(=O)Nc1ccc(OCC(O)CN2CCN(c3cc(Cl)ccc3C)CC2)cc1 (stereo not given),?,23%,4.1µM*,?,-5%
CC(C)(C)CC(C)(C)NC(=S)Nc1ccc(S(=O)(=O)N2CCOCC2)cc1,?,12%,i,?,-14%
COc1cccc(CN2CCCN(CC(=O)Nc3ccc4c(c3)OCCO4)S2(=O)=O)c1,nt,nt,i,i,nt
CC(C)NC(=O)N1[C@H](c2cccs2)[C@@H](C)C(=O)[C@@H](C)[C@@H]1c1cccs1,nt,nt,i,i,nt
SMILES,MCF10A rereplic,SW480 rereplic,KB-V1 MDR tox,KB-3-1 tox,ELG1 repair inh
CCOC(=O)c1c(NC(=O)CCCOc2ccc(C(C)(C)C)cc2)sc2c1CCCC2,nt,nt,i,i,nt
CCOc1cccc2cc(-c3nc4sc(C(=O)Nc5ccc(C)cc5)c(C)c4c(=O)[nH]3)c(=O)oc12,nt,nt,i,i,nt
Cc1ccc(-n2cnc3cc(C(=O)NCc4ccccc4Cl)ccc32)c(C)c1,nt,nt,i,i,nt
CC(CC(=O)Nc1ccc2c(c1)c(=O)n(C)n2-c1ccc2ccccc2c1)C(F)(F)F (stereo not given),nt,nt,5.8µM*,5.8µM*,nt
Cc1ccc(C)c(N2N=C(C(=O)Nc3cccnc3)CCC2=O)c1,9%,2%,i,i,1%
CCC1C(O)=C(c2ccccn2)C(=N)N1c1ccccc1 (stereo not given),13µM*,18µM*,i,i,-11%
O=C(Nc1cccnc1)c1ccccc1NS(=O)(=O)c1ccc(F)cc1,8%,-5%,21µM*,?,?
CC(=O)c1cccc(NC(=S)NC(=O)c2cccc(C)c2)c1,-1%,-8%,18µM*,?,?
CC(=O)NC1[C@H](O)C[C@@](O)(C(=O)O)O[C@H]1[C@H](O)[C@H](O)CO (stereo not given in full),-1%,-1%,nt,nt,nt
CC(C)CCNc1ncnc2c1nnn2Cc1ccccc1Cl,13%,0%,13µM*,i,1%
COc1cc2[nH]c(=O)c(C(=O)NCc3ccc(C)cc3)c(O)c2cc1OC,nt,nt,i,i,nt
O=C1CCCN1CCC(=O)N1CCCC(Nc2ccc(F)c(F)c2)C1 (stereo not given),-1%,-3%,i,i,?
CC(C)CCSc1nc(N)c(C#N)cc1C#N,17%,-1%,21µM*,i,?
O=C(C=Cc1ccccc1)c1c[nH]c2ccccc2c1=O,6.5µM*,8.2µM*,7.3µM*,5.2µM*,nt
O=S(=O)(c1cccc(S(=O)(=O)N2CCCC2)c1)c1cccc(S(=O)(=O)N2CCCC2)c1,18%,5%,?,?,21µM*
Cc1nnc(NC(=O)c2ccc(S(=O)(=O)N(C)c3ccccc3)cc2)s1,?,0%,nt,nt,-1%
CC(NC(=O)Nc1nnc(C(F)(F)F)s1)(C(F)(F)F)C(F)(F)F,12µM*,?,i,13µM*,5.2µM*
Cn1ncc2c(N3CCN(c4ccc(Cl)c(Cl)c4)CC3)ncnc21,11%,-4%,2.3µM*,i,?
CCCCNC(=O)C1c2ccccc2OCC(=O)N1CCc1c[nH]c2ccccc12 (stereo not given),nt,nt,i,i,nt
COc1ccccc1OCCSc1nc2ccccc2c(=O)[nH]1,21µM*,0%,i,i,?
COC(=O)c1c(NC(=O)CN2CCN(Cc3ccc4c(c3)OCO4)CC2)sc(C)c1C,?,?,?,?,8.2µM*

# Source: PubChem (National Center for Advancing Translational Sciences (NCATS))
